# Assay results from PubChem BioAssay AID1224903 (Bradner/Qi Labs at DFCI, 2016).
# Several values for one entry are separate records, joined by “and”; a condition that tells them apart may be missing. Identical values can stand only once. The whole screen tested about 66,000 compounds, of which about 720 (1.1%) were called active. This is one part of a sample in which actives are shown more often than they occur. Cut-off read from the data, not from the text of the source: active = normalised signal below about 0.5; inactive = the rest, inconclusive results apart.
# Biological target: Chromobox protein homolog 7 (Homo sapiens) (UniProt O95931)
# Experiment: blockers of CBX7 binding to H3K27me3 peptide – biochemical, AlphaScreen, primary screen (AID 1224903)
# Settings: AlphaScreen His6-CBX7 / biotin-H3K27me3 peptide binding, stronger effect = lower value; z-score: measured here: z-score of CBX7 signal
# Sequence of Chromobox protein homolog 7 (Homo sapiens) (O95931 whole entry, looked up): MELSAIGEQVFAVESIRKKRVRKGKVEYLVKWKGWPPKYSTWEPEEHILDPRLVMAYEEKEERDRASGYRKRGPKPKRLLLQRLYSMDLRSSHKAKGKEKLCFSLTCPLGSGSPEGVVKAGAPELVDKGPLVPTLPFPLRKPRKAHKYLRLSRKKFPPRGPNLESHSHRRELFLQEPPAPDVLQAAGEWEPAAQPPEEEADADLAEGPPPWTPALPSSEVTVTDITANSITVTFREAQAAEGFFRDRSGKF
SMILES,normalised signal (fraction of DMSO),z-score
CC(C)c1ccc(C(=O)CC2(O)C(=O)N(Cc3ccccc3)c3ccc(Br)cc32)cc1 (stereo unspecified),0.876 (inactive),-1.19
Cc1ccc(C(C)C)cc1OCC(O)Cn1cnc2ccccc21 (stereo unspecified),0.815 (inactive),-2.55
CCNc1cc(Nc2ccccc2)c2c3c(onc13)-c1ccccc1C2=O,0.816 (inactive),-3.56
CCOc1ccc(C(=O)Nc2c3c(nn2-c2cccc(C)c2C)CSC3)cc1,1.01 (inactive),0.119
CCOC(=O)c1cnc2cc(Cl)c(OC)cc2c1Nc1ccc(C(F)(F)F)cc1,0.983 (inactive),-0.244
Cc1ccc(-c2nnc(Nc3ccc(C(=O)N(C)C)cc3)c3ccccc23)cc1S(N)(=O)=O,1.08 (inactive),2.41
COc1cccc(-c2nc(CS(=O)(=O)CC(=O)NCCCN(CC(C)C)CC(C)C)c(C)o2)c1,1.42 (inactive),3.56
COc1ccc(Nc2cc(C(=O)NC3CC3)c3ccccc3n2)c(OC)c1,0.865 (inactive),-2.17
CCCn1cnc2cc(NCc3cc(OC)ccc3OC)ccc21,0.919 (inactive),-2.03
CCc1ccc(NC(=O)Cn2c(SCc3cccc(F)c3)nc3ccncc32)cc1,1.06 (inactive),0.594
O=C(Cn1nc(-c2ccccc2)c2cc(Cl)ccc21)NCc1ccccc1,1.08 (inactive),2.18
COc1ccc(OC)c(Cc2nc3cc(C)c(C)cc3[nH]c2=O)c1,0.964 (inactive),-1.09
O=C(Nc1ccccc1C(=O)Nc1ccccc1)c1cccc(S(=O)(=O)N2CCCCC2)c1,0.764 (inactive),-2.54
COc1ccc(-c2nnc(NC(=O)c3ccc(S(=O)(=O)N4CC(C)OC(C)C4)cc3)o2)c(OC)c1 (stereo unspecified),0.629 (inactive),-8.38
Cc1ccc(C(=O)N2CC(=O)Nc3ccc(F)cc3C2c2ccc(F)cc2)cc1 (stereo unspecified),1.01 (inactive),0.159
Fc1cnc(Nc2ccc(Cl)cc2)nc1Nc1ccc(Cl)cc1,1.05 (inactive),0.523
CCOc1ccc2nc(NC(=O)c3ccc(OC)cc3)sc2c1,1.05 (inactive),1.46
Cc1ccccc1OCC(O)Cn1c(=N)n(C)c2ccccc21 (stereo unspecified),1.02 (inactive),0.641
COc1ccc(OCc2nc(C#N)c(N(C)Cc3ccccc3)o2)cc1,0.575 (inactive),-2.65
CCc1nc2ccc(C(=O)NCC(OC)OC)cc2nc1CC,1.13 (inactive),0.801
COc1ccc(N2CC(C(=O)Nc3ccc(C(C)C)cc3)CC2=O)cc1 (stereo unspecified),1.06 (inactive),0.0758
Cc1ccc(-c2nc(-c3ccccc3Cl)no2)cc1,1.16 (inactive),1.59
Nc1nonc1-c1noc(-c2c(F)cccc2F)n1,1.09 (inactive),0.864
CC(=O)Nc1ccccc1-c1nc2ccccc2n(C)c1=O,1.23 (inactive),3.65
CN(C)S(=O)(=O)c1ccc(C(=O)Nc2nnc(-c3ccccc3Cl)o2)cc1,0.145 (active),-14.4
Cc1ccc(Cn2c(=O)cc(C(=O)NC3CC3)c3ccccc32)cc1,0.912 (inactive),-0.873
Cc1ccc(-c2nnc(SCC(=O)Nc3cc(C)on3)o2)cc1,1.19 (inactive),2.87

SMILES,normalised signal (fraction of DMSO),z-score
CC(=O)Nc1ncc2c(n1)CC(c1cccs1)CC2=O (stereo unspecified),0.997 (inactive),-0.0863
COc1ccc(CNc2ccc3c(c2)ncn3C(C)(C)C)c(OC)c1,0.589 (inactive),-11.8
CCC1CCCCN1S(=O)(=O)c1ccc(C(=O)Nc2nnc(COC)o2)cc1 (stereo unspecified),0.727 (inactive),-7.33
CCCCN(CC)S(=O)(=O)c1ccc(C(=O)Nc2nnc(-c3ccc(Cl)s3)o2)cc1,1.03 (inactive),0.687
O=C(NCCCc1ccccc1)c1ccc2c(c1)N(Cc1ccccc1)CCS2,0.992 (inactive),-0.011
C=CCN(CC=C)S(=O)(=O)c1ccc(C(=O)Nc2nnc(-c3cccs3)o2)cc1,0.877 (inactive),-3.03
O=S1(=O)N=C(N2CCCCC2)c2ccccc21,1.07 (inactive),2
CCC(C)NC(=O)c1ccc2nc(N3CCOCC3)sc2c1 (stereo unspecified),1.08 (inactive),3.28
COc1cccc(-n2ccnc2SCC(=O)Nc2ccc(OC(F)(F)F)cc2)c1,0.995 (inactive),-0.0932
Cc1nc2sc(C(c3cccs3)N3CCc4ccccc4C3)c(O)n2n1 (stereo unspecified),0.953 (inactive),-2.28
COc1cccc(CNc2ccc3c(c2)ncn3C)c1,0.916 (inactive),-1.96
Cc1cccc(C)c1Nc1c(-c2ccsc2)nc2cnccn12,0.944 (inactive),-0.669
CC(C)c1ccc(OCC(O)Cn2cnc3ccccc32)cc1 (stereo unspecified),0.284 (active),-13.5
COc1ccccc1NC(=O)c1c(NCc2cccs2)sc2c1CCCC2,0.467 (active),-7.46
Cc1ccc(OCc2nc(C#N)c(N3CCCC3)o2)cc1,0.417 (active),-10.6
Cc1ccc(Nc2cc(C(=O)O)c3ccccc3n2)cc1,1.11 (inactive),1.21
CCOC(=O)c1cnc2c(C)cc(C)cc2c1Nc1ccc(N2CCOCC2)cc1,0.35 (active),-16.2
COCCNC(=O)c1ccc2c(c1)N=C(C)c1cc(Br)ccc1S2,0.995 (inactive),-0.23
Cc1ccc(C2CC(c3ccc(C)cc3)n3ncnc3N2)cc1 (stereo unspecified),1.02 (inactive),0.839
COc1cccc(Nc2nc(-c3ccc(Cl)cc3)cs2)c1,0.908 (inactive) and 0.897 (inactive),-1.58 and -2.88
Cc1[nH]c2ccc(OC(F)(F)F)cc2c1CCNS(=O)(=O)c1ccc(C(C)C)cc1,0.913 (inactive),-1.89
COc1ccc(CCNC(=O)CSc2nnc(CNC(=O)c3cccs3)o2)cc1OC,0.975 (inactive),-0.715
COc1ccc(C2CC(=O)N(CC(=O)Nc3ccc(C)c(Cl)c3)c3ccccc3S2)cc1 (stereo unspecified),0.931 (inactive),-1.15
Cc1cc(NC(=O)CSc2nnc(-c3ccc(Cl)s3)o2)no1,1.1 (inactive),1.02
O=C(Nc1ccccc1C(F)(F)F)N1CCN(c2ccc3nnc(-c4ccccc4)n3n2)CC1,0.759 (inactive),-3.38
CCN(CC)S(=O)(=O)c1ccc(C(=O)Nc2nnc(-c3cc(OC)cc(OC)c3)o2)cc1,0.885 (inactive),-1.93
